Assay [1] is described as follows: growth inhibition of DIPG glioma cells, dose response, cell-based, SU-DIPG-XVII, MIPE5.0, CellTiter-Glo, qHTS (AID 1347060; cut-off not given, nearly all actives have AC50 up to about 26 µM;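 for AC50: cells exposed to compound for 48 hours before viability readout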). The following applies: SU-DIPG-XVII viability, CellTiter-Glo ATP luminescence. For orientation: In ATP-based viability assays light output follows the ATP content of the culture.
Assay [2] in a line: growth inhibition of DIPG glioma cells, dose response, cell-based, JHH-DIPG-1, MIPE4.0, CellTiter-Glo, qHTS (AID 1347062; cut-off not given, nearly all actives have AC50 up to about 27 µM;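 for AC50: cells exposed to compound for two days before readout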). To be noted: JHH-DIPG-1 viability, CellTiter-Glo ATP luminescence.
The nature of assay [3]: growth inhibition of DIPG glioma cells, dose response, cell-based, SU-DIPG-XIII, MIPE5.0, CellTiter-Glo, qHTS (AID 1347064; cut-off not given, nearly all actives have AC50 up to about 23 µM;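 for AC50: cells exposed to compound for 48 hours before the viability read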). The following applies: SU-DIPG-XIII viability, CellTiter-Glo ATP luminescence.
Assay [4] is described as follows: viability loss in pontine glioma line – cell-based, SU-DIPG-XXV, MIPE5.0, CellTiter-Glo, qHTS, dose response (AID 1347065; cut-off not given, nearly all actives have AC50 up to about 26 µM;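 note: cells exposed to compound for 48 hours before ATP readout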). To be noted: CellTiter-Glo ATP luminescence.
The nature of assay [5]: SU-DIPG-VI glioma cell viability, MIPE4.0 library, CellTiter-Glo luminescence, qHTS (AID 1347066; cut-off not given, nearly all actives have AC50 up to about 30 µM;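 note: cells exposed to compound for 48 hours before readout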). The following applies: CellTiter-Glo ATP luminescence.
A short description of assay [6]: modifiers of HSF1 nuclear foci, imaging, Selleck Cancer Library (AID 1347162; in the data active = plate-normalised HSF1 focus index below about 0.46). To be noted: human cells, at 10 µM; SSMD: measured here: HSF1 foci SSMD mean; cell count: measured here: cell number; plate-normalised HSF1 focus index: stronger effect = lower value.
Assay [7] can be described thus: ovarian cancer cell viability with rucaparib, profiling panel, oncology-focused library, rucaparib conditional (AID 1508598). To be noted: patient-derived ovarian cancer cells, CellTiter-Glo viability, 144 h, stronger effect = lower value.
Assay [8] in a line: JHH-DIPG-1 glioma cell viability, MIPE5.0 library, CellTiter-Glo luminescence, qHTS (AID 1347067; cut-off not given, nearly all actives have AC50 up to about 26 µM;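 note: cells exposed to compound for 48 hours before readout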). To be noted: JHH-DIPG-1 glioma viability, CellTiter-Glo ATP luminescence.
Assay [9] can be described thus: SU-DIPG-XXV glioma cell viability, MIPE5.0 library, qHTS (AID 1347068; cut-off not given, nearly all actives have IC50 up to about 30 µM;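 for IC50: cells exposed to compound for 48 hours before viability readout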). (In general: In qHTS, concentration-response curves come from the screen itself.)
Assay [10] can be described thus: sensitizers of A549 cells to miR-34 induction, primary screen, imaging, A549 dox-inducible miR-34, nuclei and caspase counts (AID 1347080;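 active = compounds whose cell count with miR-34 switched on is under 0.7 times the count with it off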). To be noted: A549 miR-34 inducible, Hoechst nuclei count, 48 h.
Assay [11] in a line: survival rescue of mitochondrial mutant cells in low glucose, primary screen, MELAS cybrids, Rieske KO mouse fibroblasts, CellTiter-Glo (AID 1508586;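 active = mean z-score across replicates of 1.96 or higher in either the MELAS or the Rieske mutant cell line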;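 note: z relative to plate mean and SD of compound and empty wells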).
Where [12] appears, read: stronger effect = lower value, cell number ratio, induced over uninduced.
[13] abbreviates: measured here: relative caspase fold change +Dox/-Dox.
Setting [14] is: measured here: total cells with miR-34 induction, stronger effect = lower value.
Setting [15] is: measured here: total cells without miR-34 induction.
[16] abbreviates: MELAS cybrid survival, CellTiter-Glo 48 h, stronger effect = higher value.
Where [17] appears, read: Rieske KO mouse fibroblast survival, CellTiter-Glo 72 h.

Inconclusive results are not listed. Calls of active or inactive are those of the source.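 Rule for the calls, unless noted: active = normalized viability below 100% at a tested concentration; inactive = the rest.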

In general, AC50 refers to the concentration giving half of the maximal activity seen. One may read the viability as a read-out of living cells in per cent, often relative to untreated cells. Take `CC[C@@H]1C(=O)N(C)c2cnc(Nc3ccc(C(=O)NC4CCN(C)CC4)cc3OC)nc2N1C1CCCC1`: the concentration at half-maximal activity (AC50) in assay [1] is 0.0661 µM (active); in [2], 8.33 µM (active); in [3], 1.48 µM (active); in assay [4], 0.0372 µM (active); in assay [5], 20.9 µM (active). In [6], the SSMD came to 4.3. Moreover, the cell count in [6] is 7240. In assay [6], the plate-normalised HSF1 focus index is 1.16 (inactive). For the same molecule, the viability is 116% (inactive) in [7] (at 0.000305 µM, OCI-C5x cells, with rucaparib 10 µM, 100% = cells with rucaparib alone); 133% (inactive) in assay [7] (at 0.000305 µM, OCI-C5x cells, without rucaparib); 89.2% (active) in [7] (at 0.000305 µM, OCI-P5x cells, with rucaparib 20 µM, 100% = cells with rucaparib alone); 77.1% (active) in assay [7] (at 0.000305 µM, OCI-P5x cells, without rucaparib); 126% (inactive) in assay [7] (at 0.00122 µM, OCI-C5x cells, with rucaparib 10 µM, 100% = cells with rucaparib alone); 124% (inactive) in assay [7] (at 0.00122 µM, OCI-C5x cells, without rucaparib). Besides, the viability in assay [7] (at 0.00122 µM, OCI-P5x cells, with rucaparib 20 µM, 100% = cells with rucaparib alone) is 89.5% (active); in assay [7] (at 0.00122 µM, OCI-P5x cells, without rucaparib), 50.9% (active); in [7] (at 0.00488 µM, OCI-C5x cells, with rucaparib 10 µM, 100% = cells with rucaparib alone), 51.4% (active); in assay [7] (at 0.00488 µM, OCI-C5x cells, without rucaparib), 47.2% (active); in assay [7] (at 0.00488 µM, OCI-P5x cells, with rucaparib 20 µM, 100% = cells with rucaparib alone), 74.9% (active); in assay [7] (at 0.00488 µM, OCI-P5x cells, without rucaparib) it was 17% (active). The viability in [7] (at 0.0195 µM, OCI-C5x cells, with rucaparib 10 µM, 100% = cells with rucaparib alone) is 40.7% (active); in assay [7] (at 0.0195 µM, OCI-C5x cells, without rucaparib), 37.1% (active); in assay [7] (at 0.0195 µM, OCI-P5x cells, with rucaparib 20 µM, 100% = cells with rucaparib alone), 71.7% (active); in assay [7] (at 0.0195 µM, OCI-P5x cells, without rucaparib) it was 18.2% (active); in [7] (at 0.0781 µM, OCI-C5x cells, with rucaparib 10 µM, 100% = cells with rucaparib alone) it was 38.3% (active); in assay [7] (at 0.0781 µM, OCI-C5x cells, without rucaparib), 30.4% (active). Moreover, the viability was 66.7% (active) in assay [7] (at 0.0781 µM, OCI-P5x cells, with rucaparib 20 µM, 100% = cells with rucaparib alone); 16.5% (active) in assay [7] (at 0.0781 µM, OCI-P5x cells, without rucaparib); 32.5% (active) in [7] (at 0.313 µM, OCI-C5x cells, with rucaparib 10 µM, 100% = cells with rucaparib alone); 30.3% (active) in assay [7] (at 0.313 µM, OCI-C5x cells, without rucaparib); 48.5% (active) in assay [7] (at 0.313 µM, OCI-P5x cells, with rucaparib 20 µM, 100% = cells with rucaparib alone); 15.8% (active) in assay [7] (at 0.313 µM, OCI-P5x cells, without rucaparib). The viability in assay [7] (at 1.25 µM, OCI-C5x cells, with rucaparib 10 µM, 100% = cells with rucaparib alone) was 15.9% (active); in assay [7] (at 1.25 µM, OCI-C5x cells, without rucaparib), 18.2% (active); in [7] (at 1.25 µM, OCI-P5x cells, with rucaparib 20 µM, 100% = cells with rucaparib alone), 43% (active); in [7] (at 1.25 µM, OCI-P5x cells, without rucaparib), 15.1% (active); in assay [7] (at 5 µM, OCI-C5x cells, with rucaparib 10 µM, 100% = cells with rucaparib alone), 18% (active); in [7] (at 5 µM, OCI-C5x cells, without rucaparib), 21.9% (active). Also, the viability in [7] (at 5 µM, OCI-P5x cells, with rucaparib 20 µM, 100% = cells with rucaparib alone) was 34.3% (active); in assay [7] (at 5 µM, OCI-P5x cells, without rucaparib), 15.2% (active).

For the molecule `Cn1cc(/C=C/C(=O)c2cccc(F)c2)cc1/C=C/C(=O)NO`, the concentration at half-maximal activity (AC50) is 3.72 µM (active) in assay [1], 2.35 µM (active) in assay [3], 5.25 µM (active) in [4] and 13.2 µM (active) in assay [8]. In addition, the molecule was classed as inactive in assay [2] and in [5].

With `O=c1ncn2nc(Sc3ccc(F)cc3F)ccc2c1-c1c(Cl)cccc1Cl`, the molecule was called inactive in assay [1], in assay [2], in assay [3], in assay [5], in [8] and in assay [9]. For the same molecule, the results for the fold change in assay [10] (setting [12]) and in assay [10] (setting [13]) were 0.89 (inactive) and 1.87, respectively. Besides, the figures for the cell count in [10] (setting [14]) and in [10] (setting [15]) were 6460 and 7250, respectively. The z-score is -0.528 (inactive) in [11] (setting [16]) and 1.18 in assay [11] (setting [17]).

One may read the IC50 as the concentration that inhibits the measured activity by half. For the molecule `COCCOc1ccc2c(c1)ncn2-c1ccc2cccc(N3CCC(N)CC3)c2n1`, the AC50 in assay [1] was 11.8 µM (active); in assay [2] it was 9.35 µM (active); in assay [3], 9.34 µM (active); in assay [4] it was 11.8 µM (active). Besides, in [9], the half-maximal inhibitory concentration (IC50) is 18.6 µM (active). Besides, the fold change was 1.1 (inactive) in assay [10] (setting [12]) and 0.953 in assay [10] (setting [13]). In addition, the cell count in [10] (setting [14]) was 1460; in [10] (setting [15]) it was 1320. The figures for the z-score in assay [11] (setting [16]) and in assay [11] (setting [17]) were 0.564 (inactive) and -2.41, respectively.

Turning to `C=CC[N+]1([C@H]2C[C@H]3[C@@H]4CC[C@H]5C[C@H](O)[C@@H](N6CCOCC6)C[C@]5(C)[C@H]4CC[C@]3(C)[C@H]2OC(C)=O)CCCC1`, the molecule was classed as inactive in assay [1], in assay [2], in assay [3], in [8] and in [9]. Besides, the fold change in [10] (setting [12]) is 0.847 (inactive); in assay [10] (setting [13]) it was 1.54. Further, the values for the cell count in [10] (setting [14]) and in assay [10] (setting [15]) were 9100 and 10700, respectively. Further, the z-score was 0.124 (inactive) in assay [11] (setting [16]) and -0.444 in assay [11] (setting [17]).

(Values after PubChem BioAssay.)
